Assay results taken from PubChem BioAssay AID1159580 (chemical genetic matrix, 2015).
Where “and” joins values, the source holds several entries; their conditions need not be identical. Equal entries are not always repeated. About 2,000 (36%) of roughly 5,500 compounds were called active. Inconclusive results (about 18%) are left out. Some of the results follow. Unmarked numbers belong to inactive results. No stated cut-off is given here; in the data, active means normalized growth mostly below about 0.91 (no sharp cut-off); inconclusive means no clear call, values can overlap the other calls; inactive means mostly above about 0.92.

Test: chemical genetic growth profiling, strain panel (AID 1159580);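 further: tested at 20 µM; growth read once vehicle control cultures reached saturation at 30 °C; 1 = growth at the plate median or of vehicle wells; lower values mean less growth of the strain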
Conditions: S. cerevisiae deletion strains, growth OD

**Q.** For `c1ccc(CC2=NCCN2)cc1`, which normalized growth (locus YAL013W, strain DEP1, active compounds read low) is on record?
**A.** The normalized growth was 1.01.

**Q.** What about the normalized growth (locus YAL021C, strain ccr4, active compounds read low) of the same compound?
**A.** Its normalized growth is 1.01.

**Q.** And the normalized growth (locus YAL026C, strain drs2, active compounds read low)?
**A.** Its normalized growth is 1.03.

**Q.** What about the normalized growth (locus YAL030W, strain snc1, active compounds read low) of the same compound?
**A.** The normalized growth was 1.01.

**Q.** And the normalized growth (locus YBL061C, strain skt5, active compounds read low)?
**A.** Its normalized growth is 1.01.

**Q.** And the normalized growth (locus YBR009C, strain hhf1, active compounds read low)?
**A.** The normalized growth was 0.998.

**Q.** What about the normalized growth (locus YBR021W, strain FUR4, active compounds read low) of the same compound?
**A.** The normalized growth was 0.861.

**Q.** And the normalized growth (locus YBR023C, strain chs3, active compounds read low)?
**A.** Its normalized growth is 1.01.

**Q.** What about the normalized growth (locus YBR171W, strain sec66, active compounds read low) of the same compound?
**A.** The normalized growth was 1.03.

**Q.** What about the normalized growth (locus YBR229C, strain ROT2, active compounds read low) of the same compound?
**A.** The normalized growth was 0.983.

**Q.** And the normalized growth (locus YBR231C, strain swc5, active compounds read low)?
**A.** Its normalized growth is 1.01.

**Q.** And the normalized growth (locus YBR279W, strain paf1, active compounds read low)?
**A.** The normalized growth was 1.01.

**Q.** And the normalized growth (locus YCL011C, strain gbp2, active compounds read low)?
**A.** The normalized growth was 1.02.

**Q.** And the normalized growth (locus YCL016C, strain dcc1, active compounds read low)?
**A.** The normalized growth was 1.

**Q.** What about the normalized growth (locus YCL029C, strain bik1, active compounds read low) of the same compound?
**A.** Its normalized growth is 0.887 (active).

**Q.** And the normalized growth (locus YCL061C, strain MRC1, active compounds read low)?
**A.** The normalized growth was 1.02.

**Q.** And the normalized growth (locus YCL069W, strain vba3, active compounds read low)?
**A.** Its normalized growth is 1.03.

**Q.** What about the normalized growth (locus YCR088W, strain abp1, active compounds read low) of the same compound?
**A.** Its normalized growth is 1.01.

**Q.** And the normalized growth (locus YDL005C, strain med2, active compounds read low)?
**A.** The normalized growth was 1.02.

**Q.** And the normalized growth (locus YDL035C, strain GPR1, active compounds read low)?
**A.** Its normalized growth is 0.963.

**Q.** And the normalized growth (locus YDL040C, strain nat1, active compounds read low)?
**A.** The normalized growth was 1.

**Q.** And the normalized growth (locus YDL074C, strain BRE1, active compounds read low)?
**A.** The normalized growth was 1.

**Q.** What about the normalized growth (locus YDL101C, strain DUN1, active compounds read low) of the same compound?
**A.** Its normalized growth is 0.987.

**Q.** What about the normalized growth (locus YDL134C, strain PPH21, active compounds read low) of the same compound?
**A.** Its normalized growth is 0.99.

**Q.** And the normalized growth (locus YDL185W, strain tfp1, active compounds read low)?
**A.** The normalized growth was 0.816 (active).

**Q.** What about the normalized growth (locus YDL192W, strain arf1, active compounds read low) of the same compound?
**A.** Its normalized growth is 0.952.

**Q.** And the normalized growth (locus YDR001C, strain nth1, active compounds read low)?
**A.** Its normalized growth is 1.01.

**Q.** What about the normalized growth (locus YDR069C, strain doa4, active compounds read low) of the same compound?
**A.** The normalized growth was 1.

**Q.** And the normalized growth (locus YDR101C, strain arx1, active compounds read low)?
**A.** The normalized growth was 0.903 (active).

**Q.** What about the normalized growth (locus YDR137W, strain rgp1, active compounds read low) of the same compound?
**A.** Its normalized growth is 1.03.

**Q.** What about the normalized growth (locus YDR150W, strain NUM1, active compounds read low) of the same compound?
**A.** The normalized growth was 0.983.

**Q.** And the normalized growth (locus YDR159W, strain sac3, active compounds read low)?
**A.** Its normalized growth is 0.977.

**Q.** What about the normalized growth (locus YDR162C, strain NBP2, active compounds read low) of the same compound?
**A.** Its normalized growth is 0.967.

**Q.** And the normalized growth (locus YDR195W, strain ref2)?
**A.** The normalized growth was 1.02.

**Q.** What about the normalized growth (locus YDR297W, strain sur2, active compounds read low) of the same compound?
**A.** The normalized growth was 1.01.

**Q.** What about the normalized growth (locus YDR318W, strain mcm21, active compounds read low) of the same compound?
**A.** Its normalized growth is 0.893 (active).

**Q.** And the normalized growth (locus YDR334W, strain swr1, active compounds read low)?
**A.** Its normalized growth is 1.02.

**Q.** What about the normalized growth (locus YDR335W, strain msn5, active compounds read low) of the same compound?
**A.** Its normalized growth is 1.

**Q.** What about the normalized growth (locus YDR388W, active compounds read low) of the same compound?
**A.** The normalized growth was 0.923 (active).

**Q.** What about the normalized growth (locus YDR392W, strain spt3, active compounds read low) of the same compound?
**A.** Its normalized growth is 0.933.

**Q.** What about the normalized growth (locus YDR502C, strain sam2, active compounds read low) of the same compound?
**A.** Its normalized growth is 0.91 (active).

**Q.** What about the normalized growth (locus YEL003W, strain gim4, active compounds read low) of the same compound?
**A.** Its normalized growth is 1.01.

**Q.** What about the normalized growth (locus YEL037C, strain rad23, active compounds read low) of the same compound?
**A.** The normalized growth was 1.02.

**Q.** And the normalized growth (locus YEL061C, strain CIN8 (second series), active compounds read low)?
**A.** The normalized growth was 1.01.

**Q.** And the normalized growth (locus YEL061C, strain CIN8, active compounds read low)?
**A.** Its normalized growth is 0.987.

**Q.** And the normalized growth (locus YER015W, strain faa2, active compounds read low)?
**A.** The normalized growth was 1.01.

**Q.** What about the normalized growth (locus YER016W, strain bim1, active compounds read low) of the same compound?
**A.** The normalized growth was 1.04.

**Q.** And the normalized growth (locus YER110C, active compounds read low)?
**A.** Its normalized growth is 0.929.

**Q.** What about the normalized growth (locus YER111C, strain swi4, active compounds read low) of the same compound?
**A.** Its normalized growth is 1.02.

**Q.** And the normalized growth (locus YER155C, strain BEM2 (second series), active compounds read low)?
**A.** Its normalized growth is 1.02.

**Q.** What about the normalized growth (locus YER155C, strain BEM2, active compounds read low) of the same compound?
**A.** Its normalized growth is 0.891 (active).

**Q.** And the normalized growth (locus YER167W, strain BCK2, active compounds read low)?
**A.** Its normalized growth is 0.939.

**Q.** What about the normalized growth (locus YFR010W, strain ubp6, active compounds read low) of the same compound?
**A.** The normalized growth was 1.01.

**Q.** What about the normalized growth (locus YGL078C, strain dbp3, active compounds read low) of the same compound?
**A.** The normalized growth was 0.806 (active).

**Q.** What about the normalized growth (locus YGL086W, strain mad1, active compounds read low) of the same compound?
**A.** Its normalized growth is 0.955.

**Q.** What about the normalized growth (locus YGL167C, strain pmr1, active compounds read low) of the same compound?
**A.** The normalized growth was 1.02.

**Q.** What about the normalized growth (locus YGL173C, strain kem1, active compounds read low) of the same compound?
**A.** The normalized growth was 0.998.

**Q.** What about the normalized growth (locus YGL227W, strain vid30, active compounds read low) of the same compound?
**A.** The normalized growth was 1.03.

**Q.** What about the normalized growth (locus YGL240W, strain doc1, active compounds read low) of the same compound?
**A.** The normalized growth was 0.97.

**Q.** And the normalized growth (locus YGL248W, strain PDE1, active compounds read low)?
**A.** Its normalized growth is 0.996.

**Q.** What about the normalized growth (locus YGL253W, strain hxk2, active compounds read low) of the same compound?
**A.** The normalized growth was 1.01.

**Q.** And the normalized growth (locus YGR078C, strain PAC10, active compounds read low)?
**A.** The normalized growth was 0.988.

**Q.** What about the normalized growth (locus YGR135W, strain pre9, active compounds read low) of the same compound?
**A.** Its normalized growth is 0.937.

**Q.** And the normalized growth (locus YGR229C, strain SMI1, active compounds read low)?
**A.** Its normalized growth is 1.01.

**Q.** And the normalized growth (locus YGR252W, strain gcn5, active compounds read low)?
**A.** The normalized growth was 0.898.

**Q.** What about the normalized growth (locus YHR013C, strain ard1, active compounds read low) of the same compound?
**A.** The normalized growth was 1.02.

**Q.** What about the normalized growth (locus YHR027C, strain rpn1, active compounds read low) of the same compound?
**A.** Its normalized growth is 1.02.

**Q.** What about the normalized growth (locus YHR030C, strain SLT2, active compounds read low) of the same compound?
**A.** Its normalized growth is 0.976 and 0.967.

**Q.** And the normalized growth (locus YHR079C, strain IRE1 (second series), active compounds read low)?
**A.** The normalized growth was 0.865 (active).

**Q.** What about the normalized growth (locus YHR079C, strain IRE1, active compounds read low) of the same compound?
**A.** Its normalized growth is 0.961.

**Q.** What about the normalized growth (locus YHR094C, strain hxt1, active compounds read low) of the same compound?
**A.** Its normalized growth is 0.9 (active).

**Q.** What about the normalized growth (locus YHR129C, strain ARP1, active compounds read low) of the same compound?
**A.** The normalized growth was 0.958.

**Q.** What about the normalized growth (locus YHR142W, strain chs7, active compounds read low) of the same compound?
**A.** Its normalized growth is 1.02.

**Q.** And the normalized growth (locus YHR200W, strain rpn10, active compounds read low)?
**A.** Its normalized growth is 0.91 (active).

**Q.** What about the normalized growth (locus YIL066C, strain RNR3, active compounds read low) of the same compound?
**A.** The normalized growth was 0.987.

**Q.** And the normalized growth (locus YIL073C, strain SPO22, active compounds read low)?
**A.** Its normalized growth is 1.01.

**Q.** And the normalized growth (locus YIL125W, strain kgd1, active compounds read low)?
**A.** Its normalized growth is 0.787 (active).

**Q.** And the normalized growth (locus YIR030C, strain dcg1, active compounds read low)?
**A.** The normalized growth was 0.899 (active).

**Q.** What about the normalized growth (locus YJL092W, strain hpr5, active compounds read low) of the same compound?
**A.** The normalized growth was 1.01.

**Q.** What about the normalized growth (locus YJL095W, strain BCK1 (second series), active compounds read low) of the same compound?
**A.** Its normalized growth is 1.01.

**Q.** What about the normalized growth (locus YJL095W, strain BCK1, active compounds read low) of the same compound?
**A.** The normalized growth was 1.01 and 0.968.

**Q.** And the normalized growth (locus YJL115W, strain asf1, active compounds read low)?
**A.** The normalized growth was 1.02.

**Q.** What about the normalized growth (locus YJL129C, strain trk1, active compounds read low) of the same compound?
**A.** The normalized growth was 1.03.

**Q.** And the normalized growth (locus YJL134W, strain LCB3, active compounds read low)?
**A.** The normalized growth was 0.969.

**Q.** What about the normalized growth (locus YJL154C, strain vps35, active compounds read low) of the same compound?
**A.** Its normalized growth is 1.01.

**Q.** And the normalized growth (locus YJL164C, strain tpk1, active compounds read low)?
**A.** The normalized growth was 1.02.

**Q.** And the normalized growth (locus YJL166W, strain qcr8, active compounds read low)?
**A.** The normalized growth was 1.03.

**Q.** What about the normalized growth (locus YJL168C, strain set2, active compounds read low) of the same compound?
**A.** Its normalized growth is 0.915 (active).

**Q.** What about the normalized growth (locus YJL187C, strain SWE1 (second series), active compounds read low) of the same compound?
**A.** Its normalized growth is 0.988.

**Q.** What about the normalized growth (locus YJL187C, strain SWE1, active compounds read low) of the same compound?
**A.** Its normalized growth is 1.02.

**Q.** What about the normalized growth (locus YJR043C, strain POL32, active compounds read low) of the same compound?
**A.** The normalized growth was 0.939.

**Q.** What about the normalized growth (locus YJR066W, strain TOR1, active compounds read low) of the same compound?
**A.** Its normalized growth is 0.935.
